Results from PubChem BioAssay (Tox21).
Results filed as inconclusive are left out. Active and inactive are the calls of the source. Unless noted, the call rests on the fitted dose curve; in most records, active means well fitted curve in the direction sought with a large enough effect in the repeat runs; inconclusive means weak or mixed curves; inactive means flat fitted curve, though single readings scatter.

Assays:
[1] = qHTS assay to test for compound auto fluorescence at 535 nm (green) in HEK293 cells (AID 720680)
[2] = qHTS assay to test for compound auto fluorescence at 460 nm (blue) in HEK293 cell free culture (AID 720681)
Outline: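 Blue fluorescence (Ex 405/Em 460 nm, triamterene-equivalent) was read immediately after pin transfer of compound or DMSO into medium (DMEM, 10% FBS) without cells.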

[3] = qHTS assay to test for compound auto fluorescence at 535 nm (green) in HEK293 cell free culture (AID 720682)
Outline: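 Intrinsic compound fluorescence is measured in culture medium containing 10% FBS, with excitation at 485 nm and detection at 535 nm, referenced to fluorescein.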

[4] = qHTS assay to test for compound auto fluorescence at 590 nm (red) in HEK293 cell free culture (AID 720683)
Outline: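 Red-channel autofluorescence of compounds in culture medium (DMEM, 10% FBS), no cells, measured at 540/590 nm. Rose Bengal sodium is the reference fluorophore for equivalence.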

[5] = qHTS assay to test for compound auto fluorescence at 590 nm (red) in HepG2 cell free culture (AID 720684)
Outline: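 Cell-free; medium MEM + 10% FBS; compound or DMSO added by pintool; read Ex 540/Em 590 nm; Rose Bengal sodium as red reference fluorophore.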

[6] = qHTS assay to test for compound auto fluorescence at 460 nm (blue) in HepG2 cell free culture (AID 720685)
Outline: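 Cell-free plates of MEM plus 10% FBS received 23 nL compound or DMSO vehicle; blue-channel (405/460 nm) intensity scored against triamterene as reference fluorophore.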

[7] = qHTS assay to test for compound auto fluorescence at 535 nm (green) in HepG2 cell free culture (AID 720686)
[8] = qHTS assay to test for compound auto fluorescence at 460 nm (blue) in HepG2 cells (AID 720687)
Outline: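 Blue-channel autofluorescence (Ex/Em 405/460 nm, triamterene-equivalent) was measured after 1 hr compound exposure at 37 C, 5% CO2. Cells were HepG2, plated overnight at 37 C in MEM plus 10% FBS.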

[9] = biological target: Glucocorticoid receptor (Homo sapiens) (UniProt P04150); test: qHTS assay to identify small molecule agonists of the glucocorticoid receptor (GR) signaling pathway (AID 720691; active means well fitted activation curve with a large enough effect in the signal ratio in the repeat runs, not every such curve was filed as active; the % refers to the signal ratio)
Glucocorticoid receptor (Homo sapiens), sequence (P04150 whole entry, looked up): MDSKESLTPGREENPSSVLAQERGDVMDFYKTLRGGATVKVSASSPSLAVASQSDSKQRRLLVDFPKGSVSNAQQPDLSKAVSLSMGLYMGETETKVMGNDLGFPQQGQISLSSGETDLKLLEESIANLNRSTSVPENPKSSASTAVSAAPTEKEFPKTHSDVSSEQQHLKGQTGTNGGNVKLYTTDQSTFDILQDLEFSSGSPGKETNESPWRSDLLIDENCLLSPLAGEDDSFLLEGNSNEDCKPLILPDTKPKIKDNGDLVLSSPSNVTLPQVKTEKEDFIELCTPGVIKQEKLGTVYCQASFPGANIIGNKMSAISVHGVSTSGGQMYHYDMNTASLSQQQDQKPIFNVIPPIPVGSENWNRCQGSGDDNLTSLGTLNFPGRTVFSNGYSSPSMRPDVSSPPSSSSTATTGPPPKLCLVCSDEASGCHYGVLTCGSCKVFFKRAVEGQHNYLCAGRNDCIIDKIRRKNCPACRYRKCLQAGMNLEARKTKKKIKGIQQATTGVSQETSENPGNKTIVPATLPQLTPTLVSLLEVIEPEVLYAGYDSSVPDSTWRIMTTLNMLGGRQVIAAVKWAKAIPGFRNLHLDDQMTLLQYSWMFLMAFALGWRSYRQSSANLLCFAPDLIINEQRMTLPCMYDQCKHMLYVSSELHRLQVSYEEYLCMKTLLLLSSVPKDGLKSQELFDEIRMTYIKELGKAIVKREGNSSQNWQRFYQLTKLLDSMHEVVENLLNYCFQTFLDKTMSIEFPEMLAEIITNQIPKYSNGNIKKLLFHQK
Outline: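 Steps: seed GR-bla HeLa cells, incubate 4 h at 37 C/5% CO2; pin-transfer DMSO-dissolved compounds; incubate 18 h at 37 C; add LiveBLAzer B/G FRET substrate; after 2 h at room temperature, measure fluorescence.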

[10] = biological target: Glucocorticoid receptor (Homo sapiens) (UniProt P04150); test: qHTS assay to identify small molecule antagonists of the glucocorticoid receptor (GR) signaling pathway (AID 720692; active means well fitted inhibition curve with a large enough effect in the signal ratio in the repeat runs, not every such curve was filed as active; the % refers to the signal ratio)
Outline: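 Antagonism was scored as loss of dexamethasone-driven (5 nM final) reporter signal in HeLa cells bearing a glucocorticoid response element–beta-lactamase construct, after 18 h compound exposure at 37 C and 2 h FRET substrate loading.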

Measured: Potency

C=C(CC(=O)O)C(=O)O
inactive: all assays above

CN=C(NC#N)NCCSCc1nc[nH]c1C
not listed: [6] | [9] | [10]
inactive: all other assays above

CCCCCC(C)=O
not listed: [6]
inactive: all other assays above

Cc1ccc(C)c(S(=O)(=O)O)c1
not listed: [6] | [9] | [10]
inactive: all other assays above

c1cnc2c(c1)ccc1cccnc12
not listed: [4] | [9] | [10]
inactive: all other assays above

OCc1ccc(Cl)cc1Cl
not listed: [6] | [9] | [10]
inactive: all other assays above

CCCCCCCC(=O)O
not listed: [6]
inactive: all other assays above

C=C1C[C@]23C[C@@]1(O)CC[C@H]2[C@@]12C=C[C@H](O)[C@@](C)(C(=O)O1)[C@H]2[C@@H]3C(=O)O
not listed: [6]
inactive: all other assays above

Cc1ccccc1Cl
not listed: [6]
inactive: all other assays above

COc1c2ccoc2cc2oc(=O)ccc12
inactive: all assays above

Nc1cccc(C(F)(F)F)c1
not listed: [6] | [9] | [10]
inactive: all other assays above

C=C(C)CC(C)(C)C
not listed: [6]
inactive: all other assays above

CCn1cc(C(=O)O)c(=O)c2cc3c(cc21)OCO3
not listed: [6] | [9] | [10]
inactive: all other assays above

O=C(O)Cc1c[nH]c2ccccc12
inactive: all assays above

Cc1cc(CC(=O)O)n(C)c1C(=O)c1ccc(Cl)cc1
inactive: all assays above

Cc1ccc(C(C)C)cc1
inactive: all assays above

O=[N+]([O-])c1ccccc1C(F)(F)F
not listed: [6] | [9] | [10]
inactive: all other assays above

OC[C@H]1O[C@@H](Oc2ccc(O)cc2)[C@H](O)[C@@H](O)[C@@H]1O
not listed: [6] | [9] | [10]
inactive: all other assays above

CC(COCC(C)OC(=O)c1ccccc1)OC(=O)c1ccccc1 (stereo not drawn)
not listed: [6]
inactive: all other assays above

CCCCCCC(=O)O
not listed: [6]
inactive: all other assays above

Cc1cc(C)cc(O)c1
not listed: [6]
inactive: all other assays above

COC(=O)OC
inactive: all assays above

CCN(CC)CCNC(=O)c1ccc(N)cc1
inactive: [1] | [2] | [3] | [5] | [7] | [8]

OCCOCCOCCOCCOCCO
not listed: [4] | [9] | [10]
inactive: all other assays above

CC(C)(CO)CO
not listed: [4]
inactive: all other assays above

OC1CCCCC1
not listed: [4]
inactive: all other assays above

CCCOC(=O)NCCCN(C)C
not listed: [4] | [9] | [10]
inactive: all other assays above

CS(=O)(=O)c1ccc(Cl)cc1
not listed: [4] | [6]
inactive: all other assays above

Oc1ccc(Cc2ccccc2O)cc1
not listed: [4]
inactive: all other assays above
